# Measurements published in PubChem BioAssay (NCATS).
# Where “and” joins values, the source holds several entries; their conditions need not be identical. Equal entries are not always repeated. Inconclusive results are not listed. Calls of active or inactive are those of the source. Unless noted, the call rests on the fitted dose curve; in most records, active means well fitted curve in the direction sought with a large enough effect; inconclusive means small, poorly fitted or top-dose-only effect, or another doubt; inactive means no such curve, though single readings can be large; an effect the other way counts as inactive or inconclusive.
# Experiments:
# [1] = AP1 Signaling Pathway (AID 357; active means well fitted curve in either direction with a large enough effect, not every such curve was filed as active;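 further: ME-180 reporter cells stimulated with EGF at its EC50 level; on the % scale 0 is the no-effect control and ±100 the full control effect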); details: ME-180 AP-1-bla reporter, EGF-induced, beta-lactamase ratio, 5 h
# How it was run: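 A ratiometric CCF4 readout (405 nm excitation; 460 and 530 nm emission) quantified AP-1-driven beta-lactamase in ME-180 cells after 5 h with compound and EC50 EGF; AC50 values were derived for activators and inhibitors.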
# [2] = target: Cytochrome P450 1A2 (Homo sapiens) (UniProt P05177); assay: p450-cyp1a2 (AID 410; calls by dose curve;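 further: -100% = full effect of reference inhibitor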)
# How it was run: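 O-Demethylation of luciferin 6' methyl ether by human CYP1A2 is monitored as luciferase luminescence. Substrate sits at Km (100uM); enzyme is 20nM. Values are scaled to 57 uM furafylline as maximal inhibition.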
# [3] = NFAT Signaling Pathway (AID 444; active means well fitted curve in either direction with a large enough effect, not every such curve was filed as active;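 further: carbachol stimulus at about its EC50 of 1 µM final; on the % scale 0 is the no-effect control and ±100 the full control effect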); details: Jurkat NFAT-bla M1, carbachol, beta-lactamase ratio, 5 h; at 7.69 µM (top of the series) unless noted
# How it was run: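 Jurkat cells carrying an NFAT-driven β-lactamase reporter and co-transfected muscarinic M1 receptor were treated with compound plus carbachol (1 uM final, an EC50 level) for 5 h at 37 °C. CCF4 loading followed for 1 h at RT; 460/530 nm ratio gave %activity.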
# [4] = Stat Signaling Pathway (AID 446; active means well fitted curve in either direction with a large enough effect, not every such curve was filed as active;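 further: ME-180 cervical cancer cells given 40 pM IL-6 alongside compound; SIE-controlled beta-lactamase reporter measured as 460/530 nm FRET emission ratio; on the % scale 0 is the no-effect control and ±100 the full control effect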); details: ME-180 (cervical carcinoma) SIE beta-lactamase reporter, IL-6 stimulated, 5 h; at 7.69 µM (top of the series) unless noted
# How it was run: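 Emission at 460 and 530 nm (excitation 405 nm) reports SIE-controlled beta-lactamase in ME-180 cells. Cells received compound with 40 pM IL-6 for 5 hrs at 37 C; data scaled between 300 pM IL-6 and 125 nM JAK-inhibitor controls.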
# [5] = target: Glucocorticoid receptor (Homo sapiens) (UniProt P04150); assay: GR-GFP Redistribution (AID 450;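 active means compounds whose dose series gives a full or clear partial fitted curve of increased nuclear translocation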; further: potency means the concentration at half of the fitted maximal effect); details: U2OS GR-GFP nuclear translocation, laser cytometry, 2 h
# [6] = target: Glucocorticoid receptor (Homo sapiens) (UniProt P04150); assay: GR-EFC Redistribution (AID 451; calls by dose curve; further: potency means the concentration at half of the fitted maximal effect); details: CHO-K1 GR-EFC translocation, beta-gal luminescence, 2 h
# How it was run: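 CHO-K1 cells stably expressing nuclear-localized β-gal enzyme acceptor and GR fused C-terminally to the enzyme donor fragment; ligand-driven nuclear translocation restores β-gal by complementation. Compounds titrated up to 46 uM final, 2 h at 37 °C; luminescence read.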
# [7] = target: Mitogen-activated protein kinase 10 (Mus musculus) (UniProt Q61831); assay: JNK3 AlphaScreen Assay (AID 530; active means well fitted curve in either direction with a large enough effect, not every such curve was filed as active;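 further: kinase came from lysate of stimulated human HepG2 cells; signal reports phosphorylation of biotinylated GST-cJun 1-79 at Ser73 with 10 µM ATP; on the % scale 0 is the no-effect control and ±100 the full control effect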)
# How it was run: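 Phosphorylation of biotinylated GST-cJun(1-79) at Ser73 is measured by AlphaScreen proximity luminescence. Enzyme is JNK3 in HepG2 lysates activated with interleukin-1beta and tumor necrosis factor alpha; ATP is 10 uM final.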
# [8] = target: 3',5'-cyclic-AMP phosphodiesterase 4B (Homo sapiens) (UniProt Q07343); assay: qHTS Assay for Inhibitors of PDE-IV (AID 607; active means well fitted activation curve with a large enough effect in the main read-out, with a control signal flat, not every such curve was filed as active; further: % of control where 0% means no effect)
# How it was run: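 The readout is membrane depolarisation from a cAMP-sensing CNG channel, detected with a potential dye at ex 535/em 590. Cells were HEK293-derived (endogenous PDE-IV) at 1000 cells/well, titrated up to 22.9 uM final.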
# [9] = qHTS Assay for Lipid Storage Modulators (AID 1519; calls by dose curve); details: Drosophila S3 cells, BODIPY lipid droplet/cell ratio, laser cytometry, cells loaded with oleic acid; for activity change, negative = inhibition: at 25.7 µM (top of the series)
# How it was run: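 Cells seeded at 5,000 per well were treated with compounds over a concentration series and loaded with oleic acid (400 uM, as added). Lipid droplet fluorescence (488 nm excitation, 500-530 nm channel) was read by laser-scanning cytometry and normalized to 20 uM Triacsin C.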
# [10] = target: Ubiquitin carboxyl-terminal hydrolase 1 (Homo sapiens) (UniProt O94782); assay: Inhibitors of USP1/UAF1: Pilot qHTS (AID 504865);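 further: rhodamine fluorescence freed from ubiquitin-rhodamine substrate followed over time; top concentration of the series differs between compounds; on the % scale 0 is the no-effect control and ±100 the full control effect; nearly all actives have a fitted effect of over 35% in size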
# How it was run: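 USP1/UAF1 complex (1nM) preincubated with compound 15 min at room temperature, then Ub-Rho substrate (150nM final) added. Fluorescence read kinetically at 480/540 nm, 6 reads every 60 seconds. Buffer: 50mM HEPES pH 7.8, 0.5mM EDTA, 0.1 mg/ml BSA, 1mM TCEP, 0.01% Tween-20.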
# [11] = target: Luciferin 4-monooxygenase (Photinus pyralis) (UniProt P08659); assay: Biochemical firefly luciferase enzyme assay for NPC (AID 624030);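 further: purified P. pyralis luciferase at 10 nM with luciferin and ATP substrate; 0% = DMSO and -100% = full luciferase inhibition by PTC124 control; nearly all actives have a fitted effect of over 70% in size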
# How it was run: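 Counter-screen for direct inhibition of the luciferase enzyme by approved-drug library compounds, run at 10 nM enzyme in 50 mM Tris acetate (final). Luminescence was read within 5 min of enzyme-buffer addition and normalized to PTC124 versus DMSO (0%).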
# [12] = qHTS profiling for inhibitors of Plasmodium falciparum proliferation (AID 504749);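 further: 0% = DMSO vehicle and full inhibition = artemisinin control; nearly all actives have a fitted effect of over 60% in size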; details: P. falciparum in erythrocytes, SYBR Green DNA, 72 h
# How it was run: (§1)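 Quantitative HTS: compounds pinned into medium, infected erythrocytes added (0.3% parasitemia, 2.5% hematocrit), 72 h culture at 37 C under 5% CO2. Saponin/Triton lysis with SYBR Green I, overnight RT, then fluorescence read.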
# ATS189 = assay: as above; details: P. falciparum in erythrocytes, SYBR Green DNA, 72 h; series mostly up to 12.8 µM
# How it was run: as §1
# CP201 = assay: as above; details: P. falciparum in erythrocytes, SYBR Green DNA, 72 h; series mostly up to 12.8 µM
# How it was run: as §1
# CP291 = assay: as above; details: P. falciparum in erythrocytes, SYBR Green DNA, 72 h; series mostly up to 12.8 µM
# How it was run: as §1
# DFO2036 = assay: as above; details: P. falciparum in erythrocytes, SYBR Green DNA, 72 h; series mostly up to 12.8 µM
# How it was run: as §1
# PC49 = assay: as above; details: P. falciparum in erythrocytes, SYBR Green DNA, 72 h; series mostly up to 12.8 µM
# How it was run: as §1
# TAB113 = assay: as above; details: P. falciparum in erythrocytes, SYBR Green DNA, 72 h; series mostly up to 12.8 µM
# How it was run: as §1
# [13] = target: Cytochrome P450 3A4 (Homo sapiens) (UniProt P08684); assay: qHTS Assay for Activators of Cytochrome P450 3A4 (AID 885); further: potency means the concentration at half of the fitted maximal effect; nearly all actives have a fitted effect of over 65% in size
# How it was run: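 Activators are scored by enhanced luminescence from CYP3A4 conversion of luciferin-PPXE (25uM, equal to KM) to luciferin, after 60 min at RT with an NADPH-regenerating system.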
# [14] = measured here: cell count channel max response
# [15] = measured here: lipid channel max response
# [16] = at 28.7 µM (top of the series), parasite line A
# [17] = at 28.7 µM (top of the series), parasite line B
# [18] = at 7.69 µM (top of the series) unless noted
# Chain of Glucocorticoid receptor (Homo sapiens) (P04150 whole entry, looked up, the tested form may be a part): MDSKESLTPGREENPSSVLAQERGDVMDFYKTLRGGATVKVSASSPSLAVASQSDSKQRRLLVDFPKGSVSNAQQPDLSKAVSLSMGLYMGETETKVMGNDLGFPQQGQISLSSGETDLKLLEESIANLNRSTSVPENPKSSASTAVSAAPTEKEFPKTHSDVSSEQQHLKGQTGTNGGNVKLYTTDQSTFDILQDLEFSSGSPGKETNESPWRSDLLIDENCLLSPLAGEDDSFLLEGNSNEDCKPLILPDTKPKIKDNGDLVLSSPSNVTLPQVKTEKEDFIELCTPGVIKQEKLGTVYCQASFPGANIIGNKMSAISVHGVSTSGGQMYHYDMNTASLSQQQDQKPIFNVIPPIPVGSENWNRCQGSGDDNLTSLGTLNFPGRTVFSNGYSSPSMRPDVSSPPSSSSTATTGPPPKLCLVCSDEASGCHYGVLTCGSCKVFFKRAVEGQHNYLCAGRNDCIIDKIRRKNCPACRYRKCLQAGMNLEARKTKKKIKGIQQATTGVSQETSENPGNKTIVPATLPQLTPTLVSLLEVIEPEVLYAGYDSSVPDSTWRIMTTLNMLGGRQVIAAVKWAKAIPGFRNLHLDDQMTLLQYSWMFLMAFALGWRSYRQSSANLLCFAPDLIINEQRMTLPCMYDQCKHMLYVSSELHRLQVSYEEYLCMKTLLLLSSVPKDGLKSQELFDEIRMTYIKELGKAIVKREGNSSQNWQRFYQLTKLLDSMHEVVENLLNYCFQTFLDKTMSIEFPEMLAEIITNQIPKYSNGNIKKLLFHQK
# Chain of Ubiquitin carboxyl-terminal hydrolase 1 (Homo sapiens) (O94782 whole entry, looked up): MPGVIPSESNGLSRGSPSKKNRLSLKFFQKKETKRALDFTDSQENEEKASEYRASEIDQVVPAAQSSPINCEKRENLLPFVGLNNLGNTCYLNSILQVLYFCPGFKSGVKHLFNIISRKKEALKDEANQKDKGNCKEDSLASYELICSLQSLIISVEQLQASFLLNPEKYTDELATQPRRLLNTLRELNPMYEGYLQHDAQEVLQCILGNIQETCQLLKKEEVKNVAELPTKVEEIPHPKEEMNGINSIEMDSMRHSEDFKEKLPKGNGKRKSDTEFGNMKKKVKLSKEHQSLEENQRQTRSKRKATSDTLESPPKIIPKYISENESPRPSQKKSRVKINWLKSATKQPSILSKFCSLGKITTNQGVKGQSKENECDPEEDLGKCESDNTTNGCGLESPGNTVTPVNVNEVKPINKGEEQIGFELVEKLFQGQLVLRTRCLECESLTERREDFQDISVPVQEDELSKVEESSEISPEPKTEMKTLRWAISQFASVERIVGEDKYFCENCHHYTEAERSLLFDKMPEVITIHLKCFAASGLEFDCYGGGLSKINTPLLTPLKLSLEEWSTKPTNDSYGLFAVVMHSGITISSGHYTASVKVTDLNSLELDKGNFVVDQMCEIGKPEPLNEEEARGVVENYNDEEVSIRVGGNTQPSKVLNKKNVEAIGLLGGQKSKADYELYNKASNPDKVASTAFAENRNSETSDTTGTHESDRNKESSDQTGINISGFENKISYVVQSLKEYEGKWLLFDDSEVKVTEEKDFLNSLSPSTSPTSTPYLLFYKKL
# Chain of 3',5'-cyclic-AMP phosphodiesterase 4B (Homo sapiens) (Q07343 whole entry, looked up): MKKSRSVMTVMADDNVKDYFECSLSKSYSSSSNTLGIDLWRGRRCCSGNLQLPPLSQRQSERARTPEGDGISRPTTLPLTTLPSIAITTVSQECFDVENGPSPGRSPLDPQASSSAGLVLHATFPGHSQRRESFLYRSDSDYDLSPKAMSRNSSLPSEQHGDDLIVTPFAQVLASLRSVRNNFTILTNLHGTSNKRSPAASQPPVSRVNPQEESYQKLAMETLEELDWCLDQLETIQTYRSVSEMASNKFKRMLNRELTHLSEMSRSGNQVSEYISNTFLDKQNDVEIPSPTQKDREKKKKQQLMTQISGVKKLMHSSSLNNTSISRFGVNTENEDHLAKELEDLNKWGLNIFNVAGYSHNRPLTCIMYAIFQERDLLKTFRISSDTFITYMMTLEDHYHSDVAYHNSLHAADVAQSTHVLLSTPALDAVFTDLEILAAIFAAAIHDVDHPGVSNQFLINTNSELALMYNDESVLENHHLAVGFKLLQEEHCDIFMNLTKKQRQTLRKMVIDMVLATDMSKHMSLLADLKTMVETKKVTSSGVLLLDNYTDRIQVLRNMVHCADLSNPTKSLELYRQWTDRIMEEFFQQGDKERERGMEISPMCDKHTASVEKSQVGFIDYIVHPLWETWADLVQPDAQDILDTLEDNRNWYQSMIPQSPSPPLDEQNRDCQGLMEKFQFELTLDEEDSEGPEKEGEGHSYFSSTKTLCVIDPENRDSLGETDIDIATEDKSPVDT
# Chain of Luciferin 4-monooxygenase (Photinus pyralis) (P08659 whole entry, looked up): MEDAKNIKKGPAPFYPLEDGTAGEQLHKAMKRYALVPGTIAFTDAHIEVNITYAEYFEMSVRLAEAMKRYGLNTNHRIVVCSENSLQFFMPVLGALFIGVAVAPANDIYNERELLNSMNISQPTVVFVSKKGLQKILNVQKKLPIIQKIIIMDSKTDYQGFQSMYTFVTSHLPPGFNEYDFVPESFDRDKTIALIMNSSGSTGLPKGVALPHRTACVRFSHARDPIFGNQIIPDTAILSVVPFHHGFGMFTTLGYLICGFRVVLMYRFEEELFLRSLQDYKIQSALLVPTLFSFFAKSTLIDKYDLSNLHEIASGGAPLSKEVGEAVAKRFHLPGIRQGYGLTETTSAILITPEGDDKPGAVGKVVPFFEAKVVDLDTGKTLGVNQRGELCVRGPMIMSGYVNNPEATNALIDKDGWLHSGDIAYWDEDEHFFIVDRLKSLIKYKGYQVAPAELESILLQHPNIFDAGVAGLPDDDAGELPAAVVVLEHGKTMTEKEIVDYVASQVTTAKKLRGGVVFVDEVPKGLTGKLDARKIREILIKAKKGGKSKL
# Chain of Cytochrome P450 1A2 (Homo sapiens) (P05177 whole entry, looked up): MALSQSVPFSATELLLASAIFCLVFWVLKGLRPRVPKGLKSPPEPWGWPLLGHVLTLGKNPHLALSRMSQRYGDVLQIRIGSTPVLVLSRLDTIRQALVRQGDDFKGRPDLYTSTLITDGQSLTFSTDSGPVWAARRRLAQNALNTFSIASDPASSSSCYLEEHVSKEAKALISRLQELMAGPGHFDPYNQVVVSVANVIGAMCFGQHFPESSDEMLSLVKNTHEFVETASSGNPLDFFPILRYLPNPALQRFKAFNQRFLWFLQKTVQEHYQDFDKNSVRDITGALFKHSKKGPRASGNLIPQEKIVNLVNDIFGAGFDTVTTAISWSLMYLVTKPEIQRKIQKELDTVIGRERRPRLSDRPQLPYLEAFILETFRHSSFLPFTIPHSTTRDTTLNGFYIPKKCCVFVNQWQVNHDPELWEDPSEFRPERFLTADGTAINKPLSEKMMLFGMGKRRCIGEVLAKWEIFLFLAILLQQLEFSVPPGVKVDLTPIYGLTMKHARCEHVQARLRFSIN
# Chain of Cytochrome P450 3A4 (Homo sapiens) (P08684 whole entry, looked up): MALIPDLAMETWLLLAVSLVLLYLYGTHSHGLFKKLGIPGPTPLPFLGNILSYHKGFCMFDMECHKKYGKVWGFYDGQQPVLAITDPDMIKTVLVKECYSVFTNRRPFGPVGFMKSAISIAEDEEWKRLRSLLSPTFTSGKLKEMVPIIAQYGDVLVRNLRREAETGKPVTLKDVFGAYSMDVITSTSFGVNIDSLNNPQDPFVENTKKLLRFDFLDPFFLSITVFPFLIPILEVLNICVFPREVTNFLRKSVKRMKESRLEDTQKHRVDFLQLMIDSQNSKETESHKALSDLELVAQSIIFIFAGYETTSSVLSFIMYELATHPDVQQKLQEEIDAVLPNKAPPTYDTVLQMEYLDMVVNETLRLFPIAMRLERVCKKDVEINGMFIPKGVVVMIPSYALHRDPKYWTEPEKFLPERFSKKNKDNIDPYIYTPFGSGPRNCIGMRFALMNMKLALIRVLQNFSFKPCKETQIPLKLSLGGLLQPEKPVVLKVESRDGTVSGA
structure (smiles),measurement,setting,value
C[C@H](NCCc1ccc(O)cc1)[C@@H](O)c1ccc(O)cc1,"activity change, negative = inhibition",[1]; at 17.2 µM (top of the series),-5.73% (inactive)
same,"activity change, negative = inhibition",[1]; at 38 µM (top of the series),12.1% (inactive)
same,Potency,[2],inactive
same,"activity change, negative = inhibition",[3],-28.4% [at 17.2 µM] (inactive)
same,"activity, negative = inhibition",[4],13.1% [at 17.2 µM] (inactive)
same,Potency,[5],> 46 µM (inactive) and > 20.6 µM (inactive)
same,Potency,[6],> 46 µM (inactive) and > 20.6 µM (inactive)
same,Potency,[7],inactive
same,Potency,[8],inactive
same,"activity change, negative = inhibition",[9],-0.451% (inactive)
same,max response,[9]; [14],-0.183%
same,max response,[9]; [15],-0.394%
same,Potency,[10],inactive
same,outcome,[11],inactive
same,"activity, negative = inhibition",[12]; [16],3.98% (inactive)
same,"activity, negative = inhibition",[12]; [17],6.27% (inactive)
same,Potency,ATS189,inactive
same,Potency,CP201,inactive
same,Potency,CP291,inactive
same,Potency,DFO2036,inactive
same,Potency,PC49,inactive
same,Potency,TAB113,inactive
CC(=O)O[C@]1(C(C)=O)CC[C@@H]2[C@@H]3C=C(Cl)C4=CC(=O)[C@H]5C[C@@H]5[C@]4(C)[C@H]3CC[C@]21C,"activity change, negative = inhibition",[1]; at 17.2 µM (top of the series),5.64% (inactive)
same,"activity change, negative = inhibition",[1]; at 38 µM (top of the series),3.07% (inactive)
same,Potency,[2],inactive
same,"activity, negative = inhibition",[4],-5.59% [at 17.2 µM] (inactive)
same,Potency,[7],inactive
same,Potency,[8],inactive
same,Potency,[13],3.16 µM (active) and 10 µM (active)
same,"activity change, negative = inhibition",[9],-2.31% (inactive)
same,max response,[9]; [14],-4.56%
same,max response,[9]; [15],-7.45%
same,Potency,[10],inactive
CCN[C@@H]1C[C@H](C)S(=O)(=O)c2sc(S(N)(=O)=O)cc21,"activity change, negative = inhibition",[1]; [18],-11.2% [at 17.2 µM] (inactive)
same,Potency,[2],inactive
same,"activity change, negative = inhibition",[3],-16.8% [at 17.2 µM] (inactive)
same,"activity, negative = inhibition",[4],-13.1% [at 17.2 µM] (inactive)
same,Potency,[5],> 20.6 µM (inactive)
same,Potency,[6],> 20.6 µM (inactive)
same,Potency,[7],inactive
same,"activity change, negative = inhibition",[9],-5.41% (inactive)
same,max response,[9]; [14],-1.77%
same,max response,[9]; [15],-5.35%
same,outcome,[11],inactive
same,"activity, negative = inhibition",[12]; [16],7.35% (inactive)
same,"activity, negative = inhibition",[12]; [17],9.64% (inactive)
same,Potency,ATS189,inactive
same,Potency,CP201,inactive
same,Potency,CP291,inactive
same,Potency,DFO2036,inactive
same,Potency,PC49,inactive
same,Potency,TAB113,inactive
CC(=O)Nc1c(I)c(C(=O)N[C@H]2[C@@H](O)[C@H](O)[C@H](CO)O[C@@H]2O)c(I)c(N(C)C(C)=O)c1I,"activity change, negative = inhibition",[1]; [18],9.89% [at 17.2 µM] (inactive)
same,Potency,[2],inactive
same,"activity change, negative = inhibition",[3],-0.843% [at 17.2 µM] (inactive)
same,"activity, negative = inhibition",[4],-3.76% [at 17.2 µM] (inactive)
same,Potency,[5],> 20.6 µM (inactive)
same,Potency,[6],> 20.6 µM (inactive)
same,Potency,[7],inactive
same,Potency,[8],inactive
same,"activity change, negative = inhibition",[9],-0.4% (inactive)
same,max response,[9]; [14],-8.07%
same,max response,[9]; [15],-5.12%
same,Potency,[10],inactive
same,outcome,[11],inactive
same,"activity, negative = inhibition","[12]; at 12.8 µM (top of the series), parasite line A",8.5% (inactive)
same,"activity, negative = inhibition","[12]; at 12.8 µM (top of the series), parasite line B",4.91% (inactive)
same,Potency,ATS189,inactive
same,Potency,CP201,inactive
same,Potency,CP291,inactive
same,Potency,DFO2036,inactive
same,Potency,PC49,inactive
same,Potency,TAB113,inactive
